Screens as filed in PubChem.
This is a sample that favours compounds with a hit; in the whole collection about 19% have one here.
TDP1 inh = inhibitors of human tyrosyl-DNA phosphodiesterase TDP1 | AID 485290 | Q9NUW8 | 350,000 tested, 0.28% active | Potency, µM (top dose mostly 130 µM), without a hit: at the highest dose activity change, negative = inhibition, usual class: inhibitors | recombinant TDP1, AlphaScreen DNA substrate cleavage; also: nearly all actives have a fitted effect of over 40% in size
Target sequence (Q9NUW8 whole entry, looked up): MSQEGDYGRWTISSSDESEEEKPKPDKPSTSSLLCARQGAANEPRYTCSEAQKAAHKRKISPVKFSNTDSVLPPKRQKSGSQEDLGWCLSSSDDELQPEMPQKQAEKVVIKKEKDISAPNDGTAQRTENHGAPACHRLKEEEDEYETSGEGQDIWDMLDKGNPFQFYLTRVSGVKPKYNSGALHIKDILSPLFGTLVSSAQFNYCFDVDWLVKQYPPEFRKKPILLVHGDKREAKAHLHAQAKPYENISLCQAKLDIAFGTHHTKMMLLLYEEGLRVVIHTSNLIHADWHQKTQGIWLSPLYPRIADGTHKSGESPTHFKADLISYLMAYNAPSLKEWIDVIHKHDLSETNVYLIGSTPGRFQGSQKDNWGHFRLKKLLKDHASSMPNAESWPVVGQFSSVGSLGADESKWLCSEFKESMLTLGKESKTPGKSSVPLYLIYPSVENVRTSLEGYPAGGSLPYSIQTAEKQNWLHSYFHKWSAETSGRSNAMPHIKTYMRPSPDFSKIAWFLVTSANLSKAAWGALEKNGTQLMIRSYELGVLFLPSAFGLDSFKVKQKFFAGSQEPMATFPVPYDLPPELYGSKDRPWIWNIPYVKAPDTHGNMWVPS
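Tdp1 1 nM final; 15 min RT w/ cpd; substrate 15 nM, 5 min; beads 10 ug/ml, 10 min; AlphaScreen read. Neg ctrl: no enzyme.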
VP16 counter = Gal4-VP16 reporter inhibition counter-screen. 310,000 tested, 3.5% active. Drosophila S2 Gal4-VP16 UAS-luciferase, luminescence, 20 h. Potency, µM (doses to about 53.6 µM), inactives show at the highest dose activity, negative = inhibition, usual class: inhibitors;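 also: Gal4-VP16 expression switched on by copper sulfate through the metallothionein promoter; nearly all actives have a fitted effect of over 50% in size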
DT40 TDP1 CPT = growth inhibition of DT40 Tdp1-/-;hTDP1 cells with camptothecin (screen for TDP1 inhibitors) | 420,000 tested, 12% active | chicken DT40 Tdp1-/-;hTDP1 cells + 20 nM CPT, ATP luminescence, 48 h | Potency, µM (series often up to 46.2 µM), inactives show at the highest dose activity change, negative = growth inhibition, hits mostly inhibitors; also: nearly all actives have a fitted effect of over 55% in size
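Chicken DT40 Tdp1-/- cells complemented with human TDP1, 400 cells/well, exposed to compounds plus 20 nM camptothecin for at least 48 h at 37 C; viability read as ATP content by CellTiter-Glo luminescence.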
DT40 TDP1 no CPT = qHTS for Inhibitors of human tyrosyl-DNA phosphodiesterase 1 (TDP1): qHTS in cells in absence of CPT | Potency, µM (titrated, usually from 46.2 µM), without a hit: at the top dose activity change, negative = growth inhibition, hits mostly inhibitors | AID 686978, 2013 | 420,000 tested, 15% active | DT40 Tdp1-/- hTDP1 cells, no CPT, ATP luminescence, 48 h; also: nearly all actives have a fitted effect of over 55% in size
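Camptothecin absent (DMSO only). Human TDP1-complemented DT40 knockout cells, 400 cells/well, 37 °C for minimum 48 hr; ATP measured via CellTiter-Glo, 30 min dark incubation, luminescence.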
RORg inh = ROR gamma (mouse) transcription inhibition. P51450. Drosophila S2 Gal4-RORgamma UAS-luciferase reporter, 20 h. Potency, µM (doses to about 53.6 µM), for the others: at the highest dose activity change, negative = inhibition, most hits filed as inhibitors. 310,000 tested, 5.4% active; also: nearly all actives have a fitted effect of over 60% in size
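ROR gamma transcriptional activity was tracked as Gal4-UAS luciferase output in stably transfected Drosophila Schneider cells, with compound added 1 hr before 700 uM copper sulfate induction and a 20 hr ambient-temperature incubation.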
An asterisk follows results filed as active; ? = inconclusive; · = no result given; [ ] = dose if it differs, or a comment. Calls follow the shape of the dose curve; as a rule, active = well fitted curve in the direction sought with a large enough effect; inconclusive = small, poorly fitted or top-dose-only effect, or another doubt; inactive = no such curve, though single readings can be large; an effect the other way counts as inactive or inconclusive. % is scaled to controls: 0 for no effect and ±100 for the full control effect; potency is read from the fitted curve at half-maximal effect.

SMILES | TDP1 inh | VP16 counter | DT40 TDP1 CPT | DT40 TDP1 no CPT | RORg inh
CCOC(=O)c1ccc(NC(=O)CCc2c(C)nc3c(c(C)nn3C(C)(C)C)c2C)cc1 | 0% | · | 16µM* | 18µM* | ·
Clc1cccc(CNc2nnnn2-c2ccccc2)c1 | 3% | -13% | ? | 16µM* | 35%
CN(CC(=O)Nc1ccc(S(=O)(=O)N2CCCC2)cc1)Cc1ccc(Cl)cc1Cl | 0% | -16% | 18µM* | ? | 0%
S=C(NCCc1ccccc1)N1CCN(C(=S)NCCc2ccccc2)CC1 | -4% | · | -8% | -9% | ·
CN1C(=O)[C@H]2[C@@H](c3ccc(C(F)(F)F)cc3)N[C@]3(CCCN(Cc4cccn4C)C3=O)[C@H]2C1=O | · | · | 23µM* | 16µM* | ·
CS(=O)(=O)c1ccccc1-c1nnc(NC(=O)COc2ccc(Cl)cc2)o1 | 1% | · | ? | -9% | ·
O=C(Nc1cccc(C(F)(F)F)c1)Nc1cccs1 | -2% | · | ? | 21µM* | ·
OC1CCN(Cc2ccc(OCc3ccccc3)cc2)CC1 | · | ? | 5% | -5% | 10µM*
CCCCNC(=O)[C@@](CC)(ONc1ccccc1C(F)(F)F)c1cccc2ccccc12 | 2% | · | 15µM* | ? | ·
COc1ccc(S(=O)(=O)N2CCCCC2c2cc(C(=O)Nc3ccc(OC)cc3C)no2)cc1 (stereo not drawn) | · | · | 16µM* | 18µM* | ·
Cc1ccc(CNC(=O)CCC2CCCN(Cc3cc4ccccc4o3)C2)o1 (stereo not drawn) | · | -5% | ? | ? | 23%
CCOC(=O)c1sc(N2C(=O)c3oc4ccc(F)cc4c(=O)c3C2c2ccc(C)cc2)nc1C (stereo not drawn) | · | · | 4% | -5% | ·
Cc1cc(C)c2cc3c(ccn3C3OC[C@H](O)[C@H](O)[C@H]3O)cc2n1 (stereo partly drawn) | -2% | 5% | -2% | -25% | 12%
CCC(C(=O)OC)n1cnc2c(nnn2-c2ccccc2)c1=O (stereo not drawn) | · | 1% | -9% | 2% | 12%
Cc1ccc(-c2noc(CCC(=O)NCCCN3CCN(c4cccc(Cl)c4)CC3)n2)cc1 | 4% | 14µM* | 12µM* | 8.2µM* | 4µM*
CCN(CC)C(=O)CSc1nc2c(c(=O)n(C)c(=O)n2C)n1Cc1ccccc1 | 1% | · | -13% | -23% | ·
COc1cc(/C=C(\C#N)c2[nH]nc(N)c2C#N)cc(OC)c1O | -4% | -9% | ? | ? | -21%
CCCCCn1c(=O)[nH]c2cc(C(=O)NCc3ccccn3)ccc2c1=O | -10% | -11% | -5% | -30% | -1%
CSC1=NCCN1C(=O)c1ccc(S(=O)(=O)N2CCCCC2)cc1 | 3% | -1% | ? | ? | 9%
COc1ccc2cc(CNCCOCCOCCNCc3ccc4cc(OC)ccc4c3)ccc2c1 | · | · | 2.6µM* | 2.6µM* | ·
Cn1c(=O)c2c(nc(SCC(=O)c3cccs3)n2Cc2ccc(F)cc2)n(C)c1=O | 2% | 11% | 21µM* | 12µM* | 14%
CN(CC(=O)Nc1ccc(OC(F)(F)F)cc1)S(=O)(=O)c1cnc[nH]1 | -1% | -5% | -9% | -15% | 12%
CC(C)CCNC(=O)C1CCCN(S(=O)(=O)c2ccc(-n3cnnn3)cc2)C1 (stereo not drawn) | 5% | -2% | ? | -10% | ?
Cc1nonc1OCCNCc1c(C(=O)N(C)C)nc2ccc(Cl)cn12 | 8% | 2.8µM* | -7% | -21% | 3.2µM*
CCC1=C(c2ccc(C)cc2)S(=O)(=O)N=C1N1CCC(C(=O)NCCc2cccc(OC)c2)CC1 | 3% | · | ? | ? | ·
SMILES | TDP1 inh | VP16 counter | DT40 TDP1 CPT | DT40 TDP1 no CPT | RORg inh
COc1cccc(OCc2nnc(SC)n2C)c1 | · | -4% | -5% | -1% | -11%
COc1ccc(S(=O)(=O)N2CCCC2CNC(=O)c2cccc(OC)c2)cc1 (stereo not drawn) | -3% | · | -25% | -29% | ·
CCc1ccc(NC2=CC(=O)C(=O)c3ccccc32)cc1 | · | · | 2.3µM* | 2.9µM* | ·
CCN(CC)S(=O)(=O)c1ccc(C(=O)NCCSc2c(-c3ccc(OC)cc3)[nH]c3ccccc23)cc1 | 9% | · | 7.3µM* | 3.7µM* | ·
COc1ccc(C(CNc2nc(-c3cccnc3)nc3ccccc23)N(C)C)cc1 (stereo not drawn) | 11% | -7% | ? | ? | -24%
O=c1c(N2CCN(c3ccc(F)cc3)CC2)csc2ccc(F)cc12 | 4% | · | 18µM* | ? | ·
CC1CCN(C(=S)NC(=O)c2cccs2)CC1 | 1% | 0.89µM* | ? | ? | 0.25µM*
